Activation data for three compounds are collected here from PubChem BioAssay (NCATS).

Inconclusive results are not listed. A number with no mark means an inactive call. Calls come from the whole dose curve; as a rule, active = well fitted activation curve with a large enough effect; inconclusive = small, poorly fitted or top-dose-only effect; inactive = no such curve, though single readings can be large or run the other way.

Chain of Cellular tumor antigen p53 (Homo sapiens) (P04637 whole entry, looked up): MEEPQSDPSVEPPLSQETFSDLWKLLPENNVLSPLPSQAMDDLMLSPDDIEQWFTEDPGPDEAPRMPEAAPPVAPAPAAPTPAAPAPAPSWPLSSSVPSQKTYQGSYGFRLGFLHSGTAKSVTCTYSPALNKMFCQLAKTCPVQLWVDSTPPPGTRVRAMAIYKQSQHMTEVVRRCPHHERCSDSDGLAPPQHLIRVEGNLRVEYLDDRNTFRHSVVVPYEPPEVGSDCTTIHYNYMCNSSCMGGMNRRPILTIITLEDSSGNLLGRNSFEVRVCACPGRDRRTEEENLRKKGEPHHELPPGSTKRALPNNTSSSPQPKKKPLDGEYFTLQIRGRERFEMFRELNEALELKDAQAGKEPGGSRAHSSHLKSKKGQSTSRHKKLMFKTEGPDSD

In the assay the target is Cellular tumor antigen p53 (Homo sapiens) (UniProt P04637). The experiment in a line: Primary qHTS for small molecule compounds that upregulate eGFP-tagged delta133p53alpha (in N-terminal) cells. (AID 2060322).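 Note: cells pre-induced with doxycycline then dosed without doxycycline; series mostly up to about 56 µM; 0% = DMSO vehicle and 100% = reference activator; nearly all actives have a fitted effect of over 75% in size.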 The following applies: NCI-H358 eGFP-delta133p53alpha fluorescence, 24 h; activation: active compounds read high. The method in brief:
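NCI-H358 cells pre-induced 24 h with 10 ng/ml doxycycline for eGFP-delta133p53alpha, plated dox-free and exposed 24 h at 37C to titrated compounds. Fixed, Hoechst-stained; gated GFP peak intensity by laser scanning cytometry, normalized to DMSO (0%) and 57.5 uM 5-azacytidine (100%).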
A general note: Quantitative high-throughput screening tests each substance at several concentrations.
In the case of `Cc1ncc(CO)c(CN)c1O`, the activation was 16.4%.
In the case of `CC(C)OP(=O)(CP(=O)(OC(C)C)OC(C)C)OC(C)C`, the activation is -4.18%.
For the compound `COC(=O)CCCCC(CCSS/C(CCO)=C(\C)N(C=O)Cc1cnc(C)nc1N)SC(C)=O` (stereo not drawn), the activation was 10%.
